# PubChem BioAssay (NCATS)
# Where “and” joins values, the source holds several entries; their conditions need not be identical. Equal values may be shown once. Records with an inconclusive call do not appear. Where a call stands in place of a potency, no number is given. Unmarked numbers belong to inactive results. Calls of active or inactive are those of the source. Calls come from the whole dose curve; as a rule, active = well fitted cell-killing curve with a large enough effect; inconclusive = small, poorly fitted or top-dose-only effect; inactive = flat fitted curve, though single readings scatter.
# Test: qHTS of pediatric cancer cell lines to identify multiple opportunities for drug repurposing: Primary screen for RD cells (AID 1347104); note: nearly all actives have a fitted effect of over 55% in size
# Details: RD rhabdomyosarcoma viability, CellTiter-Glo luminescence, 48 h; series mostly up to 46 µM; activity change, negative = cytotoxic: at the top concentration
# In short: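 Primary screen of approved and investigational compounds on cells in growth media at 37 degrees C, 5% CO2. MIPE set at 11-point and NPC set at 8-point dilutions; viability scored by ATP-based luminescence at 48 hours.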
# Potency is the fitted concentration of half-maximal effect.
SMILES,"activity change, negative = cytotoxic",Potency
COC(=O)C1=C(C)NC(C)=C(C(=O)OC(C)C)C1c1cccc2nonc12 (stereo unspecified),-0.57%,
CC1(C)NC(=O)N(c2ccc([N+](=O)[O-])c(C(F)(F)F)c2)C1=O,,inactive
CC(C)(S)[C@@H](N)C(=O)O,13.9%,
Cc1ncc([N+](=O)[O-])n1CC(C)O (stereo unspecified),,inactive
COc1cc2c(cc1OC)C1CC(=O)C(CC(C)C)CN1CC2 (stereo unspecified),3.66%,
NS(=O)(=O)c1cc(C(=O)O)c(NCc2ccco2)cc1Cl,,inactive
COc1ccccc1N1CCN(CCN(C(=O)C2CCCCC2)c2ccccn2)CC1,-9.98%,
Cc1cc(=O)oc2cc(O)ccc12,,inactive
CNC[C@@H](O)[C@@H](O)[C@H](O)[C@H](O)CO,0.4%,
c1cnc2cc3c(cc2n1)C1CNCC3C1,3.91%,
CCOC(=O)c1c(C)n(C)c2ccc(O)cc12,,inactive
CCOc1cc(CC(=O)N[C@@H](CC(C)C)c2ccccc2N2CCCCC2)ccc1C(=O)O,-8.66%,
CC1Cc2ccccc2N1NC(=O)c1ccc(Cl)c(S(N)(=O)=O)c1 (stereo unspecified),,inactive
O=C(OC1C[C@H]2CC[C@@H](C1)[N+]21CCCC1)C(O)(c1ccccc1)c1ccccc1 (stereo partly specified),6.67%,
NNc1nncc2ccccc12,,inactive
Oc1ccc(OCc2ccccc2)cc1,12.3%,
Cc1cc(C2CCCCC2)n(O)c(=O)c1,,7.5 µM (active) and 18.7 µM (active)
COc1ccc2cc([C@H](C)C(=O)O)ccc2c1,,inactive

SMILES,"activity change, negative = cytotoxic",Potency
COc1c2occc2cc2ccc(=O)oc12,,inactive
C[Se]CCC(N)C(=O)O (stereo unspecified),-7.46% [at 92.7 µM],
CC1(C)C(=O)N(CCN2CCC(C(=O)c3ccc(F)cc3)CC2)c2ccccc21,-15.4%,
CCCCCCCCCCCCCCCCCCCCCCO,-2.82%,
O=C(NOCC1CC1)c1ccc(F)c(F)c1Nc1ccc(I)cc1Cl,,9.44 µM (active) and 5.26 µM (active)
Cc1nc2n(c(=O)c1CCN1CCC(c3noc4cc(F)ccc34)CC1)CCCC2,,inactive
N=C(N)c1ccc2cc(OC(=O)c3ccc(N=C(N)N)cc3)ccc2c1,,inactive
CCN(CCO)CCCC(C)Nc1ccnc2cc(Cl)ccc12 (stereo unspecified),5.84% [at 4.84 µM],
CCN(CC)C(=S)SSC(=S)N(CC)CC,,11.8 nM (active) and 35.1 nM (active) and 150 nM (active)
NC(=O)Cc1cccc(C(=O)c2ccccc2)c1N,,inactive
O=C(O)c1cn(-c2ccc(F)cc2)c2cc(N3CCNCC3)c(F)cc2c1=O,,inactive
CN1C(C(=O)Nc2ccccn2)=C(O)c2sccc2S1(=O)=O,,inactive
Cc1cc2c(s1)Nc1ccccc1N=C2N1CCN(C)CC1,,inactive
COc1cc(OC)c(C(=O)CCCN2CCCC2)c(OC)c1,,inactive
CC1=C(C(=O)O)N2C(=O)[C@@H](NC(=O)[C@H](N)C3=CCC=CC3)[C@H]2SC1,,inactive
Nc1cc(C(Cl)=C(Cl)Cl)c(S(N)(=O)=O)cc1S(N)(=O)=O,,inactive
Nc1ccc(S(N)(=O)=O)cc1,,inactive
Clc1ccc2c(N3CCN(CCCN4CCN(c5ccnc6cc(Cl)ccc56)CC4)CC3)ccnc2c1,19.4% [at 16.1 µM],
